Several values for one entry are separate records, joined by “and”; a condition that tells them apart may be missing. Equal values may be shown once. Hit rate of the full screen: of about 5,500 compounds, about 2,000 (36%) were called active. Another 18% or so got no clear call; they are omitted. No stated cut-off is given here; in the data, active means normalized growth mostly below about 0.91 (no sharp cut-off); inconclusive means no clear call, values can overlap the other calls; inactive means mostly above about 0.92. This is one part of the list.
Assay: chemical genetic growth profiling, strain panel (AID 1159580);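 further: tested at 20 µM; growth read once vehicle control cultures reached saturation at 30 °C; 1 = growth at the plate median or of vehicle wells; lower values mean less growth of the strain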
Conditions: growth OD

Measured: normalized growth

COc1ccc(C(=O)O)cc1OC
inactive: S. cerevisiae deletion strains, locus YAL013W, strain DEP1, active compounds read low 1.02 | S. cerevisiae deletion strains, locus YAL021C, strain ccr4, active compounds read low 0.981 | S. cerevisiae deletion strains, locus YAL026C, strain drs2, active compounds read low 0.996 | S. cerevisiae deletion strains, locus YAL030W, strain snc1, active compounds read low 0.995 | S. cerevisiae deletion strains, locus YBL061C, strain skt5, active compounds read low 1 | S. cerevisiae deletion strains, locus YBR009C, strain hhf1, active compounds read low 1.01 | S. cerevisiae deletion strains, locus YBR021W, strain FUR4, active compounds read low 1.02 | S. cerevisiae deletion strains, locus YBR023C, strain chs3, active compounds read low 1.01 | S. cerevisiae deletion strains, locus YBR171W, strain sec66, active compounds read low 0.996 | S. cerevisiae deletion strains, locus YBR229C, strain ROT2, active compounds read low 1 | S. cerevisiae deletion strains, locus YBR231C, strain swc5, active compounds read low 0.996 | S. cerevisiae deletion strains, locus YBR279W, strain paf1, active compounds read low 0.997 | S. cerevisiae deletion strains, locus YCL011C, strain gbp2, active compounds read low 1 | S. cerevisiae deletion strains, locus YCL016C, strain dcc1, active compounds read low 1 | S. cerevisiae deletion strains, locus YCL029C, strain bik1, active compounds read low 0.992 | S. cerevisiae deletion strains, locus YCL069W, strain vba3, active compounds read low 1 | S. cerevisiae deletion strains, locus YCR088W, strain abp1, active compounds read low 0.996 | S. cerevisiae deletion strains, locus YDL005C, strain med2, active compounds read low 0.996 | S. cerevisiae deletion strains, locus YDL035C, strain GPR1, active compounds read low 1.08 | S. cerevisiae deletion strains, locus YDL040C, strain nat1, active compounds read low 0.997 | S. cerevisiae deletion strains, locus YDL074C, strain BRE1, active compounds read low 1.17 | S. cerevisiae deletion strains, locus YDL101C, strain DUN1, active compounds read low 1 | S. cerevisiae deletion strains, locus YDL185W, strain tfp1, active compounds read low 0.988 | S. cerevisiae deletion strains, locus YDL192W, strain arf1, active compounds read low 1.03 | S. cerevisiae deletion strains, locus YDR001C, strain nth1, active compounds read low 0.994 | S. cerevisiae deletion strains, locus YDR069C, strain doa4, active compounds read low 1.01 | S. cerevisiae deletion strains, locus YDR101C, strain arx1, active compounds read low 1.01 | S. cerevisiae deletion strains, locus YDR137W, strain rgp1, active compounds read low 1.02 | S. cerevisiae deletion strains, locus YDR159W, strain sac3, active compounds read low 0.964 | S. cerevisiae deletion strains, locus YDR162C, strain NBP2, active compounds read low 1.04 | S. cerevisiae deletion strains, locus YDR195W, strain ref2 0.908 | S. cerevisiae deletion strains, locus YDR297W, strain sur2, active compounds read low 1 | S. cerevisiae deletion strains, locus YDR318W, strain mcm21, active compounds read low 1 | S. cerevisiae deletion strains, locus YDR334W, strain swr1, active compounds read low 0.998 | S. cerevisiae deletion strains, locus YDR335W, strain msn5, active compounds read low 1 | S. cerevisiae deletion strains, locus YDR388W, active compounds read low 1 | S. cerevisiae deletion strains, locus YDR392W, strain spt3, active compounds read low 0.984 | S. cerevisiae deletion strains, locus YDR502C, strain sam2, active compounds read low 0.991 | S. cerevisiae deletion strains, locus YEL003W, strain gim4, active compounds read low 0.992 | S. cerevisiae deletion strains, locus YEL037C, strain rad23, active compounds read low 0.989 | S. cerevisiae deletion strains, locus YEL061C, strain CIN8 (second series), active compounds read low 0.998 | S. cerevisiae deletion strains, locus YER015W, strain faa2, active compounds read low 0.992 | S. cerevisiae deletion strains, locus YER016W, strain bim1, active compounds read low 1.01 | S. cerevisiae deletion strains, locus YER110C, active compounds read low 0.978 | S. cerevisiae deletion strains, locus YER111C, strain swi4, active compounds read low 1.01 | S. cerevisiae deletion strains, locus YER155C, strain BEM2 (second series), active compounds read low 0.988 | S. cerevisiae deletion strains, locus YER155C, strain BEM2, active compounds read low 0.994 | S. cerevisiae deletion strains, locus YER167W, strain BCK2, active compounds read low 0.999 | S. cerevisiae deletion strains, locus YFR010W, strain ubp6, active compounds read low 0.993 | S. cerevisiae deletion strains, locus YGL078C, strain dbp3, active compounds read low 0.99 | S. cerevisiae deletion strains, locus YGL086W, strain mad1, active compounds read low 1.01 | S. cerevisiae deletion strains, locus YGL167C, strain pmr1, active compounds read low 0.999 | S. cerevisiae deletion strains, locus YGL173C, strain kem1, active compounds read low 0.998 | S. cerevisiae deletion strains, locus YGL227W, strain vid30, active compounds read low 1.03 | S. cerevisiae deletion strains, locus YGL240W, strain doc1, active compounds read low 0.998 | S. cerevisiae deletion strains, locus YGL248W, strain PDE1, active compounds read low 1.05 | S. cerevisiae deletion strains, locus YGL253W, strain hxk2, active compounds read low 1.01 | S. cerevisiae deletion strains, locus YGR078C, strain PAC10, active compounds read low 1.04 | S. cerevisiae deletion strains, locus YGR135W, strain pre9, active compounds read low 0.988 | S. cerevisiae deletion strains, locus YGR252W, strain gcn5, active compounds read low 1.03 | S. cerevisiae deletion strains, locus YHR013C, strain ard1, active compounds read low 0.978 | S. cerevisiae deletion strains, locus YHR027C, strain rpn1, active compounds read low 1.01 | S. cerevisiae deletion strains, locus YHR030C, strain SLT2, active compounds read low 1 and 0.99 | S. cerevisiae deletion strains, locus YHR079C, strain IRE1 (second series), active compounds read low 0.987 | S. cerevisiae deletion strains, locus YHR079C, strain IRE1, active compounds read low 0.961 | S. cerevisiae deletion strains, locus YHR094C, strain hxt1, active compounds read low 0.972 | S. cerevisiae deletion strains, locus YHR129C, strain ARP1, active compounds read low 1.03 | S. cerevisiae deletion strains, locus YHR142W, strain chs7, active compounds read low 1.01 | S. cerevisiae deletion strains, locus YHR200W, strain rpn10, active compounds read low 0.993 | S. cerevisiae deletion strains, locus YIL066C, strain RNR3, active compounds read low 1.03 | S. cerevisiae deletion strains, locus YIL073C, strain SPO22, active compounds read low 1.02 | S. cerevisiae deletion strains, locus YIL125W, strain kgd1, active compounds read low 0.992 | S. cerevisiae deletion strains, locus YIR030C, strain dcg1, active compounds read low 0.985 | S. cerevisiae deletion strains, locus YJL092W, strain hpr5, active compounds read low 0.985 | S. cerevisiae deletion strains, locus YJL095W, strain BCK1 (second series), active compounds read low 0.985 | S. cerevisiae deletion strains, locus YJL095W, strain BCK1, active compounds read low 1.06 and 0.982 | S. cerevisiae deletion strains, locus YJL115W, strain asf1, active compounds read low 0.995 | S. cerevisiae deletion strains, locus YJL129C, strain trk1, active compounds read low 1.04 | S. cerevisiae deletion strains, locus YJL134W, strain LCB3, active compounds read low 0.995 | S. cerevisiae deletion strains, locus YJL154C, strain vps35, active compounds read low 0.992 | S. cerevisiae deletion strains, locus YJL164C, strain tpk1, active compounds read low 1 | S. cerevisiae deletion strains, locus YJL166W, strain qcr8, active compounds read low 1.01 | S. cerevisiae deletion strains, locus YJL168C, strain set2, active compounds read low 0.993 | S. cerevisiae deletion strains, locus YJL187C, strain SWE1 (second series), active compounds read low 1.02 | S. cerevisiae deletion strains, locus YJR066W, strain TOR1, active compounds read low 0.996 | S. cerevisiae deletion strains, locus YKL009W, strain mrt4, active compounds read low 1.02 | S. cerevisiae deletion strains, locus YKL068W, active compounds read low 0.983 | S. cerevisiae deletion strains, locus YKL085W, strain MDH1 (second series), active compounds read low 0.993 | S. cerevisiae deletion strains, locus YKL085W, strain MDH1, active compounds read low 0.993 | S. cerevisiae deletion strains, locus YKL160W, strain elf1, active compounds read low 1 | S. cerevisiae deletion strains, locus YKR001C, strain vps1, active compounds read low 1.05 | S. cerevisiae deletion strains, locus YKR026C, strain gcn3, active compounds read low 1 | S. cerevisiae deletion strains, locus YKR091W, strain srl3, active compounds read low 0.996 | S. cerevisiae deletion strains, locus YLL001W, strain dnm1, active compounds read low 0.997 | S. cerevisiae deletion strains, locus YLL026W, active compounds read low 0.999 | S. cerevisiae deletion strains, locus YLL041C, strain sdh2, active compounds read low 0.992 | S. cerevisiae deletion strains, locus YLR027C, strain aat2, active compounds read low 1 | S. cerevisiae deletion strains, locus YLR039C, strain RIC1, active compounds read low 1.22 | S. cerevisiae deletion strains, locus YLR058C, strain SHM2, active compounds read low 1.01 | S. cerevisiae deletion strains, locus YLR102C, strain apc9, active compounds read low 0.977 | S. cerevisiae deletion strains, locus YLR113W, strain HOG1, active compounds read low 0.982 | S. cerevisiae deletion strains, locus YLR221C, strain rsa3, active compounds read low 1.02 | S. cerevisiae deletion strains, locus YLR258W, strain gsy2, active compounds read low 1.01 | S. cerevisiae deletion strains, locus YLR262C, strain YPT6 (second series), active compounds read low 1.01 | S. cerevisiae deletion strains, locus YLR262C, strain YPT6, active compounds read low 1.2 | S. cerevisiae deletion strains, locus YLR268W, strain sec22, active compounds read low 1.05 | S. cerevisiae deletion strains, locus YLR320W, strain mms22, active compounds read low 1 | S. cerevisiae deletion strains, locus YLR330W, strain CHS5, active compounds read low 1.01 | S. cerevisiae deletion strains, locus YLR342W, strain FKS1 (second series), active compounds read low 1.07 | S. cerevisiae deletion strains, locus YLR342W, strain FKS1, active compounds read low 1 | S. cerevisiae deletion strains, locus YLR357W, strain rsc2, active compounds read low 0.981 | S. cerevisiae deletion strains, locus YLR370C, strain arc18, active compounds read low 1.01 | S. cerevisiae deletion strains, locus YLR371W, strain rom2, active compounds read low 0.991 | S. cerevisiae deletion strains, locus YLR384C, strain iki3, active compounds read low 1.01 | S. cerevisiae deletion strains, locus YLR418C, strain cdc73, active compounds read low 1.07 | S. cerevisiae deletion strains, locus YML016C, strain PPZ1, active compounds read low 1 | S. cerevisiae deletion strains, locus YML032C, strain rad52, active compounds read low 0.998 | S. cerevisiae deletion strains, locus YML120C, strain ndi1, active compounds read low 1.01 | S. cerevisiae deletion strains, locus YML124C, strain tub3, active compounds read low 0.989 | S. cerevisiae deletion strains, locus YMR058W, strain fet3, active compounds read low 1 | S. cerevisiae deletion strains, locus YMR078C, strain ctf18, active compounds read low 0.982 | S. cerevisiae deletion strains, locus YMR125W, strain sto1, active compounds read low 0.985 | S. cerevisiae deletion strains, locus YMR129W, active compounds read low 0.93 | S. cerevisiae deletion strains, locus YMR205C, strain PFK2, active compounds read low 1 | S. cerevisiae deletion strains, locus YMR223W, strain ubp8, active compounds read low 1 | S. cerevisiae deletion strains, locus YMR231W, strain pep5, active compounds read low 0.989 | S. cerevisiae deletion strains, locus YMR307W, strain GAS1, active compounds read low 1.14 | S. cerevisiae deletion strains, locus YNL067W, strain RPL9B, active compounds read low 1.01 | S. cerevisiae deletion strains, locus YNL071W, strain lat1, active compounds read low 0.99 | S. cerevisiae deletion strains, locus YNL128W, strain TEP1, active compounds read low 1.03 | S. cerevisiae deletion strains, locus YNL183C, strain NPR1, active compounds read low 0.921 | S. cerevisiae deletion strains, locus YNL209W, strain ssb2, active compounds read low 0.985 | S. cerevisiae deletion strains, locus YNL233W, strain BNI4, active compounds read low 1.04 | S. cerevisiae deletion strains, locus YNL248C, strain rpa49, active compounds read low 1 | S. cerevisiae deletion strains, locus YNL250W, strain rad50, active compounds read low 0.952 | S. cerevisiae deletion strains, locus YNL271C, strain bni1, active compounds read low 0.994 | S. cerevisiae deletion strains, locus YNL298W, strain CLA4, active compounds read low 0.997 | S. cerevisiae deletion strains, locus YNL307C, strain MCK1, active compounds read low 0.975 | S. cerevisiae deletion strains, locus YNL322C, strain KRE1 (second series), active compounds read low 0.986 | S. cerevisiae deletion strains, locus YNR049C, strain mso1, active compounds read low 0.987 | S. cerevisiae deletion strains, locus YNR052C, strain pop2, active compounds read low 0.969 | S. cerevisiae deletion strains, locus YOL006C, strain TOP1, active compounds read low 1.36 | S. cerevisiae deletion strains, locus YOL012C, strain htz1 0.898 | S. cerevisiae deletion strains, locus YOL147C, strain pex11, active compounds read low 0.997 | S. cerevisiae deletion strains, locus YOR001W, strain rrp6, active compounds read low 1.02 | S. cerevisiae deletion strains, locus YOR061W, strain CKA2, active compounds read low 1.01 | S. cerevisiae deletion strains, locus YOR069W, strain VPS5, active compounds read low 0.996 | S. cerevisiae deletion strains, locus YOR070C, strain gyp1, active compounds read low 1 | S. cerevisiae deletion strains, locus YOR080W, strain dia2, active compounds read low 0.996 | S. cerevisiae deletion strains, locus YOR083W, strain WHI5, active compounds read low 0.996 | S. cerevisiae deletion strains, locus YOR106W, strain vam3, active compounds read low 1.02 | S. cerevisiae deletion strains, locus YOR136W, strain idh2, active compounds read low 0.995 | S. cerevisiae deletion strains, locus YOR144C, strain elg1, active compounds read low 0.978 | S. cerevisiae deletion strains, locus YOR184W, strain ser1, active compounds read low 1.07 | S. cerevisiae deletion strains, locus YOR231W, strain MKK1, active compounds read low 0.979 | S. cerevisiae deletion strains, locus YOR265W, strain rbl2, active compounds read low 0.995 | S. cerevisiae deletion strains, locus YOR270C, strain vph1, active compounds read low 1.02 | S. cerevisiae deletion strains, locus YOR290C, strain snf2, active compounds read low 1.02 | S. cerevisiae deletion strains, locus YOR316C, strain cot1, active compounds read low 1.01 | S. cerevisiae deletion strains, locus YPL051W, strain arl3, active compounds read low 0.993 | S. cerevisiae deletion strains, locus YPL078C, strain atp4, active compounds read low 1 | S. cerevisiae deletion strains, locus YPL106C, strain sse1, active compounds read low 0.975 | S. cerevisiae deletion strains, locus YPL240C, strain hsp82, active compounds read low 1 | S. cerevisiae deletion strains, locus YPL256C, strain CLN2, active compounds read low 0.973 | S. cerevisiae deletion strains, locus YPR119W, strain clb2, active compounds read low 1 | S. cerevisiae deletion strains, locus YPR141C, strain kar3, active compounds read low 0.976 | S. cerevisiae deletion strains, locus YPR163C, strain tif3, active compounds read low 1.01 | S. cerevisiae deletion strains, locus YPR167C, strain met16, active compounds read low 1.02 | S. cerevisiae deletion strains, strain wtn01, active compounds read low 1.01 | S. cerevisiae strains, strain wild type, active compounds read low 1.06
